The record followed here is PubChem BioAssay (NCATS).

In assay [1] the test system is Zika virus NS2B-NS3 protease. The assay can be described thus: Primary screen GU AMC qHTS for Zika virus inhibitors (AID 1347154).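 Also: 0% = no-inhibitor control and -100% = no-enzyme control; nearly all actives have a fitted effect of over 70% in size.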 Summed up:
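Fluorogenic AMC-substrate cleavage by noncovalent NS2B-NS3 protease complex (25 nM, pH 8.0 Tris buffer with Tween 20) followed for 15 minutes at room temperature (~20% conversion). Percent inhibition from ex340/em450 signal change, fitted by 4-parameter Hill equation.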
A general note: In qHTS, concentration-response curves come from the screen itself.

A short description of assay [2]: qHTS to identify inhibitors of the type 1 interferon - major histocompatibility complex class I in skeletal muscle: primary screen against the NCATS Pharmaceutical Collection (AID 1347407).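 Also: luminescence of HiBiT knocked into endogenous HLA-B as interferon-induced MHC class I level; % is scaled to controls: 0 for no effect and ±100 for the full control effect.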 The method in brief:
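Cells were seeded with 4 ng/ml IFN-beta, incubated 1 h, then dosed with compounds over eight 1:5 steps up to 46 uM final. After 24 h at 37 C, HiBiT lytic reagent was added and luminescence read after 10 min lysis in the dark.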

The target in assay [3] is Protein phosphatase 1D (Homo sapiens) (UniProt O15297). The assay can be described thus: RapidFire Mass Spectrometry qHTS Assay for Modulators of WT P53-Induced Phosphatase 1 (WIP1) (AID 1347424).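 Also: amount of dephosphorylated VEPPL-S-QETFS peptide product formed by WIP1; series mostly up to about 63 µM; plate controls were DMSO wells for no effect and GSK830371 inhibitor control at 10 µM for full effect.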 The method in brief:
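RapidFire mass spectrometry measured dephosphorylated peptide after 5 min room-temperature reaction of 2 uM VEPPL-pS-QETFS with 10 nM WIP1 (50 mM Tris-HCl pH 7.5, 30 mM MgCl2, 0.1 mM EGTA, BSA), following 1 hr compound preincubation; 1 uM isotope-labelled product standard.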

For assay [4] the target is unchanged. The assay can be described thus: Rhodamine-PBP qHTS Assay for Modulators of WT P53-Induced Phosphatase 1 (WIP1) (AID 1347425). Also: % of control where 0% means no effect. Summed up:
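Steps: enzyme with Rh-PBP sensor and compounds, room-temperature incubation of 1 hr, baseline read, addition of VEPPL-pS-QETFS (10 uM final), kinetic fluorescence reads at 525/598 nm. Activity equals final minus baseline signal.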

A short description of assay [5]: qHTS to identify inhibitors of the type 1 interferon - major histocompatibility complex class I in skeletal muscle: primary screen against the NCATS Mechanism Interrogation Plate v5.0 (MIPE) Libary (AID 1347411).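 Also: plate controls were vehicle for no effect and reference inhibitor for full effect; nearly all actives have a fitted effect of over 65% in size.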 Summed up:
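Seed engineered human myoblasts (HLA-B HiBit) in medium without dexamethasone containing 4 ng/ml IFN-beta; after 1 hr add compound titrations (top 46 uM final). Incubate 24 hrs at 37 C, lyse 10 min with HiBiT reagent, read luminescence.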

The nature of assay [6]: Confirmatory screen GU Rhodamine qHTS for Zika virus inhibitors qHTS (AID 1347157). Also: nearly all actives have a fitted effect of over 70% in size. Also: potency is read from the fitted curve at half-maximal effect.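 As to activity change, negative = inhibition: plate controls were no-inhibitor wells for no effect and no-enzyme wells for full effect.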 The method in brief:
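Percent inhibition came from the 15-min rise in Rhodamine110 fluorescence (1.5 microM substrate, ~15% conversion), normalized to no-inhibitor and no-enzyme wells and Hill-fitted. Unlinked protease, 25 nM, pH 8.0 Tris buffer; compounds up to 114 microM, 15-min preincubation.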

Assay [7] in a line: ZIKV-mCherry secondary qHTS for Zika virus inhibitors (AID 1347158). Also: top concentration of the series differs between compounds. The method in brief: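 Compounds were tested in Vero monkey kidney cells infected with recombinant mCherry-expressing Zika virus at MOI 1 for 48-72 h at 37 °C. Fixed cells were nuclear-stained and imaged, and infection rate was taken as the fraction of mCherry-positive cells.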
Assay [8] in a line: Confirmatory screen NINDS Rhodamine qHTS for Zika virus inhibitors (AID 1347161). Also: nearly all actives have a fitted effect of over 60% in size. Also: potency is read from the fitted curve at half-maximal effect.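 As to activity change, negative = inhibition: purified Zika NS2B-NS3 protease with linked NS2B cofactor domain and Rhodamine110 peptide substrate; series mostly up to about 110 µM; plate controls were no-inhibitor control for no effect and no-enzyme control for full effect.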 The method in brief: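 Enzyme (25 nM, linked NS2B-NS3) was preincubated 15 min with compound in 10 mM Tris-HCl pH 8.0, 0.01% Tween 20. Rhodamine110 substrate (1.5 microM) was then added and fluorescence read at start and after 15 min.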
The subject of assay [9] is Zika virus NS2B-NS3 protease (linked). The assay can be described thus: 384 well plate NINDS AMC confirmatory qHTS for Zika virus inhibitors (AID 1347163). Also: potency is read from the fitted curve at half-maximal effect; nearly all actives have a fitted effect of over 50% in size. As to conditions: Recombinant NS2B-NS3 protease, Ac-VKTGKR-AMC fluorescence. The method in brief: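 Fluorescence at 355/460 nm was read after 25 minutes of cleavage of 30 microM Ac-VKTGKR-AMC at room temperature, in the dark. Before substrate addition, compounds (up to 1 mM final) sat ~15 minutes with 5, 30 or 60 nM linked protease. Signals were normalized to no-enzyme and no-inhibitor wells.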

Assay [10] has as its system Zika virus NS2B-NS3 protease (linked construct). The assay can be described thus: 384 well plate NINDS Rhodamine confirmatory qHTS for Zika virus inhibitors (AID 1347164). Also: potency is read from the fitted curve at half-maximal effect; nearly all actives have a fitted effect of over 65% in size. Particulars: rhodamine-110 peptide substrate fluorescence. Summed up: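 Compounds are incubated about 15 minutes with linked protease (5, 30 or 60 nM final). Rhodamine 110-tagged Ac-LKRR substrate (10 microM final) is added and fluorescence measured after 25 minutes.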

Assay [11] can be described thus: Tertiary RLuc qRT-PCR qHTS assay for Zika virus inhibitors (AID 1347169). Also: top concentration of the series differs between compounds; % is scaled to controls: 0 for no effect and ±100 for the full control effect; nearly all actives have a fitted effect of over 55% in size. The method in brief:
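Orthogonal cell-based infection assay using recombinant ZIKV-RLuc (Cambodian) in Vero cells; compound added prior to virus at MOI 1-2. Incubation lasts 48-72 hrs at 37 degrees C before live-cell Renilla substrate is added and luminescence measured.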
For orientation: Quantitative PCR measures a nucleic acid by following its amplification.

Assay [12] has as its system Zika virus NS2B-NS3 protease (unlinked complex). The assay can be described thus: Primary screen GU Rhodamine qHTS for Zika virus inhibitors: Unlinked NS2B-NS3 protease assay (AID 1347159). Also: nearly all actives have a fitted effect of over 60% in size. Also: potency is read from the fitted curve at half-maximal effect. As to activity change, negative = inhibition: % is scaled to controls: 0 for no effect and ±100 for the full control effect. Summed up: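 Unlinked NS2B/NS3, 25 nM; Rhod110 peptide, 1.5 microM; compounds, up to 114 microM. Reaction run 15 min at RT in 10 mM Tris-HCl pH 8.0, 0.01% Tween 20; kinetic fluorescence change fitted with a 4-parameter Hill model.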

For assay [13], the system named is Zika virus NS2B-NS3 protease (linked construct). The assay can be described thus: Primary screen NINDS Rhodamine qHTS for Zika virus inhibitors (AID 1347160). Also: nearly all actives have a fitted effect of over 55% in size. Also: potency is read from the fitted curve at half-maximal effect. Summed up:
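Single-chain NS2B-NS3 protease, 25 nM, pH 8.0; compounds preincubated 15 min. Activity: Rhodamine110 release from 1.5 microM substrate over 15 min, room temperature, data fitted to 4-parameter Hill.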

Assay [14] has the same test system. The assay can be described thus: Confirmatory screen NINDS AMC qHTS for Zika virus inhibitors (AID 1347152). Also: potency is read from the fitted curve at half-maximal effect; nearly all actives have a fitted effect of over 70% in size. As to conditions: Purified linked NS2B-NS3, AMC substrate fluorescence. The method in brief:
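In this dose-response qHTS, AMC release from 10 microM Bz-Nle-KRR-AMC by 1 nM linked protease is measured over 15 minutes (about 20% conversion) at pH 8.0. Percent inhibition is fitted to a 4-parameter Hill curve.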

Assay [15] in a line: Vero cells viability qHTS for Zika virus inhibitors (AID 1347167). Also: % is scaled to controls: 0 for no effect and ±100 for the full control effect. Summed up:
(§1)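 Luminescent ATP readout (CellTiter Glo) after 30 min at 37 degrees C gives viability; cells in DMEM + 4% FBS were treated 24 to 48 hours with compound, following overnight attachment.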

Assay [16] can be described thus: HepG2 cells viability qHTS for Zika virus inhibitors (AID 1347168). Also: % is scaled to controls: 0 for no effect and ±100 for the full control effect. Summed up:
as §1

Assay [17] deals with Zika virus NS2B-NS3 protease (unlinked complex). The assay can be described thus: Confirmatory screen GU AMC qHTS for Zika virus inhibitors (AID 1347153).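 Also: percent inhibition with 0% = no inhibitor control and 100% = no enzyme control; nearly all actives have a fitted effect of over 70% in size.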 Summed up: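 Unlinked enzyme 25 nM, Tris pH 8.0/0.01% Tween 20; cpd 15 min RT, dark; + AMC substrate 10 µM (Km 18.3 µM); 340/450 nm read at t0 and 15 min; % inhibition → 4-param fit.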

Several values for one entry are separate records, joined by “and”; a condition that tells them apart may be missing. Equal entries are not always repeated. Results filed as inconclusive are left out. Values without a mark were called inactive. Activity calls are given as the source filed them. Calls follow the shape of the dose curve; as a rule, active = well fitted curve in the direction sought with a large enough effect; inconclusive = small, poorly fitted or top-dose-only effect, or another doubt; inactive = no such curve, though single readings can be large; an effect the other way counts as inactive or inconclusive.

Protein phosphatase 1D (Homo sapiens), sequence (O15297 whole entry, looked up): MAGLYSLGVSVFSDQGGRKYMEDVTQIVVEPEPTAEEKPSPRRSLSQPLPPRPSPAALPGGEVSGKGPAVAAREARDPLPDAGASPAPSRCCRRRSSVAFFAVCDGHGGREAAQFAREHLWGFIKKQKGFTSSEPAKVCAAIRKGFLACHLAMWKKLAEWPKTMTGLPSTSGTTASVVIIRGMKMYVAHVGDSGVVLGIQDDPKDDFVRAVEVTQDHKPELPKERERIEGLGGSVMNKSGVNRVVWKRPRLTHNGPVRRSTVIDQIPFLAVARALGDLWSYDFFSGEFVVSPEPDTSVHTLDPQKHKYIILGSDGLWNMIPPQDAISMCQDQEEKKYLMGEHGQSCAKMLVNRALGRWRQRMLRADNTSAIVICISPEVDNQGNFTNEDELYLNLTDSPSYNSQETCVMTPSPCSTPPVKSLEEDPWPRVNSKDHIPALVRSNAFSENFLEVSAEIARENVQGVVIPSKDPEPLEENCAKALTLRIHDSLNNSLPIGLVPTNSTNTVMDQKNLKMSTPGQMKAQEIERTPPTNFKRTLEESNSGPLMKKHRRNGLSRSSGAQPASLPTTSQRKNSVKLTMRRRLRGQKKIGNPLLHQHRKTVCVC

For `CN(C)CCCSc1ccccc1NC(=O)/C=C/c1ccccc1`, the compound was called inactive in assay [1], in assay [2], in assay [3] and in [4].
As to `O=C(O)CCC(=O)c1ccc(-c2ccccc2)cc1`, the result in [1], in [2], in [3] and in assay [4] was inactive.
With `CCCCC[C@H](O)/C=C/[C@H]1[C@H](O)CC(=O)[C@@H]1CCCCCCC(=O)O`, the activity change, negative = inhibition in assay [1] was 5.76% [at 6.83 µM]. In addition, the Potency result in assay [5] is “inactive”.
Regarding `O=C(OCc1ccccc1)c1ccc(O)cc1`, the compound was called inactive in [1], in assay [2], in [3] and in assay [4].
With `O=C(O)[C@@H]1C[C@H](CP(=O)(O)O)CCN1`, the call in [1] was inactive.
As to `NC[C@H]1O[C@H](O[C@H]2[C@H](O)[C@@H](O[C@H]3O[C@H](CO)[C@@H](O)[C@H](N)[C@H]3O)[C@H](N)C[C@@H]2N)[C@H](N)C[C@@H]1O`, the compound was classed as inactive in assay [1]. Also, the Potency result in assay [5] was “inactive”.
On to `COc1ccc2nc(NC(=O)Nc3ccccc3)sc2c1`, for which the call in assay [1], in assay [2] and in assay [3] was inactive.
Take `Cc1cc(-c2ccc(N=Nc3c(S(=O)(=O)O)cc4cc(S(=O)(=O)O)cc(N)c4c3O)c(C)c2)ccc1N=Nc1c(S(=O)(=O)O)cc2cc(S(=O)(=O)O)cc(N)c2c1O`: the Potency in assay [6] was 2.24 µM (active); in assay [8], 2.24 µM (active); in assay [9], 20 µM (active); in [10], 7.94 µM (active). Also, the call in assay [7] was inactive. Also, the Potency entry in [11] is “inactive”.
As for `COc1ccc(C[C@H](C)NC[C@@H](O)c2ccc(O)c(NC=O)c2)cc1`, in assay [1], the call was inactive. For the same compound, the Potency entry in assay [12] and in assay [13] was “inactive” in each case.
As to `O=C(O)CCC/C=C\C[C@@H]1[C@@H](/C=C/[C@@H](O)COc2cccc(Cl)c2)[C@H](O)C[C@@H]1O`, the compound was classed as inactive in assay [1].
For `CC(C)(C)CC(C)(C)c1cc(Cc2cc(C(C)(C)CC(C)(C)C)cc(-n3nc4ccccc4n3)c2O)c(O)c(-n2nc3ccccc3n2)c1`, the Potency entry in assay [6] and in assay [8] was “inactive” in each case. In addition, the activity change, negative = inhibition in assay [11] is -2.91% [at 1.74 µM].
With `Nc1ccc(N=Nc2ccccc2)c(N)n1`, the call in assay [1], in assay [2], in assay [3] and in assay [4] was inactive.
For the compound `O=C(O)Cc1cc(I)c(Oc2ccc(O)c(I)c2)c(I)c1`, the Potency in assay [14] is 15.6 µM (active); in assay [6], 2.21 µM (active) and 10 µM (active); in assay [12] it was 7.08 µM (active); in [13], 3.16 µM (active); in assay [8] it was 2.21 µM (active) and 7.94 µM (active); in [9], 2.82 µM (active). Further, in [10], the Potency is 3.16 µM (active). The compound was called inactive in assay [15] and in assay [16]. The activity change, negative = inhibition in assay [11] was 45.7% [at 0.566 µM].
Turning to `C[C@@](Cc1ccc(O)c(O)c1)(NN)C(=O)O`, the result in assay [1] was inactive.
For `CC/C=C\C/C=C\C/C=C\CCCCCCCC(=O)O`, the activity change, negative = inhibition in assay [1] is -0.651% [at 6.83 µM].
Turning to `CCOC(=O)C1=C(COCCN)NC(C)=C(C(=O)OC)C1c1ccccc1Cl` (stereo not drawn), in assay [1], the result was inactive.
Still for that read-out and setting: next, `O=C1CCC(c2ccccc2)(C2CCN(Cc3ccccc3)CC2)C(=O)N1` (stereo not drawn): “inactive”; `N[C@H](CC(=O)O)C(=O)O`: “inactive”.
For the compound `CO[C@H]1C[C@H](O[C@@H]2/C(C)=C/C[C@@H]3C[C@@H](C[C@]4(CC[C@H](C)[C@@H](C5CCCCC5)O4)O3)OC(=O)[C@@H]3C=C(C)/C(=N/O)[C@H]4OC/C(=C\C=C\[C@@H]2C)[C@]43O)O[C@@H](C)[C@@H]1O`, the compound was called inactive in assay [17], in assay [15] and in [16]. Also, the Potency entry in [8] and in [11] was “inactive” each time.
For `O=C(O)Cc1nn(Cc2ccc(Br)cc2F)c(=O)c2ccccc12`, in assay [1], the compound was classed as inactive.
